Screens (PubChem)
An excerpt weighted towards active compounds, which were near 3.4% of everything screened.
PAFAH1B3 inh: PAFAH1B3 enzyme inhibitors, primary screen, biochemical, fluorescence polarization, human. inhibition, % at 3.39 µM. Platelet-activating factor acetylhydrolase IB subunit alpha1 (Homo sapiens), Q15102. 340,000 compounds, 0.28% hits. recombinant PAFAH1B3, FP-rhodamine probe;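 active = inhibition above the screen-wide average of all tested compounds plus 3 SD, cut at about 25% in these data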;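 also: 0% = enzyme with DMSO only and 100% = wells lacking PAFAH1B3 protein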
PP5 primary: PP5 phosphatase inhibitors, primary screen, biochemical, fluorescence; Serine/threonine-protein phosphatase 5 (Homo sapiens), P53041; purified PP5c, OMFP substrate fluorescence; 320,000 compounds, 0.18% hits; AID 1987, 2009; inhibition, % at 6.7 µM;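 active = inhibition above the campaign's mean inhibition across all tested compounds plus 3 SD, cut at about 9.5% in these data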;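 also: 0% = DMSO only and 100% = 100 µM cantharidin control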
Target sequence (P53041 whole entry, looked up): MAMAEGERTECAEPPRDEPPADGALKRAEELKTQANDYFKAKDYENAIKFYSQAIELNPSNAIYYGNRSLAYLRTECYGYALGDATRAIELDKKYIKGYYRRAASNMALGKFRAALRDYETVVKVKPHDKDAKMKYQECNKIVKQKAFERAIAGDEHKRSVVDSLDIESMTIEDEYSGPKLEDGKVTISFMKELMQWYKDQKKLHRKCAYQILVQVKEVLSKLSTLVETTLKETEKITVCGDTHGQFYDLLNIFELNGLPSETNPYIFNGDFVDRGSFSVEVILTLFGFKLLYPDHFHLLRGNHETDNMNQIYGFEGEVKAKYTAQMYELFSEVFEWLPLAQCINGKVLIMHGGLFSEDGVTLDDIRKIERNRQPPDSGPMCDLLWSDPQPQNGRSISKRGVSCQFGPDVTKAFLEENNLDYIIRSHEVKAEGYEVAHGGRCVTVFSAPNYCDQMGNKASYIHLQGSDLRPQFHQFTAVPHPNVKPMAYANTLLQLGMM
PAFAH2 FP inh: PAFAH2 enzyme inhibitors, primary screen, biochemical, fluorescence polarization, human; Platelet-activating factor acetylhydrolase 2, cytoplasmic (Homo sapiens), Q99487; recombinant PAFAH2, FP-rhodamine activity probe; inhibition, % at 3.39 µM; 340,000 compounds, 0.99% hits; AID 492956, 2010;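 active = inhibition above the mean over all tested compounds plus 3 SD, cut at about 30% in these data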;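 also: inhibitors block probe labeling of enzyme so polarization drops; 0% = enzyme with DMSO and 100% = wells lacking PAFAH2 protein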
PAFAH1B2 inh: PAFAH1B2 enzyme inhibitors, primary screen, biochemical, fluorescence polarization, human; recombinant PAFAH1B2, FP-rhodamine activity probe; inhibition, % at 3.39 µM; 340,000 compounds, 1.2% hits;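 active = inhibition above the mean of all tested compounds plus 3 SD, cut at about 24% in these data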;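 also: 0% = enzyme with DMSO and 100% = wells lacking PAFAH1B2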
pPAFAH FP inh: pPAFAH enzyme inhibitors, primary screen, biochemical, fluorescence polarization, human; Platelet-activating factor acetylhydrolase (Homo sapiens), Q13093; 330,000 compounds, 1.5% hits; inhibition, % at 3.39 µM; recombinant pPAFAH, FP-rhodamine probe fluorescence polarization;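 active = inhibition above the mean inhibition across the screen plus 3 SD, cut at about 25% in these data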;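 also: inhibitors block binding of the rhodamine activity-based probe so polarization drops; 0% = enzyme with DMSO and 100% = wells lacking pPAFAH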
PP1 counter: PP1-alpha phosphatase inhibitors, primary screen, counter-screen for PP5 inhibitor project, biochemical, fluorescence, OMFP substrate, single point. purified PP1alpha. inhibition, % at 6.7 µM. 320,000 compounds, 0.9% hits. AID 2235, 2010;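 active = inhibition above the mean inhibition of all tested compounds plus 3 SD, computed separately for each screening campaign, cut at about 15% in these data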
PAFAH2 confirm: PAFAH2 enzyme inhibitors, confirmation, biochemical, fluorescence polarization, human | shares compounds with PAFAH2 FP inh | recombinant PAFAH2, FP-rhodamine activity probe | inhibition, % at 3.39 µM | 2,300 compounds, 65% hits | AID 493030, 2011;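 active = mean inhibition over three repeats above a set limit taken from the earlier primary screen, cut at about 30% in these data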;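 also: inhibitor blocks binding of rhodamine activity probe so polarization falls; 0% = enzyme with DMSO and 100% = wells lacking PAFAH2 protein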
The depositor's hits bear a star; x = no result given.

SMILES	PAFAH1B3 inh	PP5 primary	PAFAH2 FP inh	PAFAH1B2 inh	pPAFAH FP inh	PP1 counter	PAFAH2 confirm
COc1cc(C=C2C(=O)c3ccccc3C2=O)cc(OC)c1	2	1	16	-3	0	0	x
CCOC(=O)C1(CCCc2ccccc2)CCN(CC(O)CO)CC1 (stereo unspecified)	1	-2	-3	9	3	-7	x
O=C(COC(=O)c1c2c(nc3ccccc13)/C(=C/c1ccco1)CC2)NC1CCCC1	18	x	36*	4	x	x	7
Cc1sc2ncnc(SCC(=O)N3CCCC3=O)c2c1C	7	2	81*	9	0	-4	83*
Cc1onc(-c2ccccc2)c1-c1nc2ccccc2c(=O)o1	-1	2	63*	5	-5	-2	60*
CCCOC(=O)c1cc(-c2ccc(C=O)o2)ccc1Cl	1	0	-4	1	14	-1	x
Cc1ccc(C(=O)OCC(=O)Nc2ccccc2)cc1NC(=O)c1ccco1	1	-3	82*	-7	8	3	81*
CCc1ccc(OCC(=O)NNC(=O)c2ccc(NC(=O)C3CC3)cc2)cc1	4	3	-2	6	0	1	x
Cc1ccc(C(=O)OCC(=O)Nc2cc(F)ccc2F)cc1NC(=O)c1ccco1	-2	2	78*	2	-1	1	70*
Nc1ccc(C(=O)OCC(=O)NC2CC2)cc1[N+](=O)[O-]	2	-1	59*	6	0	-2	48*
Cc1ccccc1NC(=O)Cc1nc(-c2c[nH]c(C(=O)N3CCCC3)c2)cs1	-1	-1	40*	3	23	1	13
CCN(CC)S(=O)(=O)c1ccc(Cl)c(NC(=O)COC(=O)c2cccn2C)c1	3	1	31*	6	20	12	21
CCOC(=O)c1c(C)[nH]c(C)c1S(=O)(=O)N(C)CC(=O)N1CCN(c2ccc(OC)cc2)CC1	-1	-1	1	2	2	1	x
O=C(CCSc1ccc(Cl)cc1)NCc1ccncc1	0	0	-3	12	2	-2	x
CN1/C(=C\C(=O)COC(=O)c2ccco2)C(C)(C)c2ccccc21	7	0	33*	8	-5	-1	37*
COc1ccc(CNCc2cccc(Oc3ccccc3)c2)cc1	13	3	1	2	10	7	x
Nc1c(C(=O)NCC2CCCO2)c2nc3ccccc3nc2n1/N=C/c1ccncc1 (stereo unspecified)	1	x	2	2	x	x	x
O=[N+]([O-])c1ccc(OC(F)F)c(/C=N/n2cnnc2)c1	3	-1	-7	2	3	5	x
O=C(COC(=O)c1ccc(CSc2ccc(Cl)cc2)cc1)Nc1ccccc1	3	3	34*	8	15	3	16
Cc1ccccc1-n1c(C)cc(/C=C2/C(=N)N3C(c4ccccc4)=CSC3=NC2=O)c1C	-16	0	-8	-13	-1	10	x
CCOc1ccc(C(=O)Nc2ccc(S(=O)(=O)N3C[C@@H]4C[C@@H](C3)c3cccc(=O)n3C4)cc2)cc1	5	2	-3	3	5	0	x
CC(=O)c1ccc(NC(=O)COC(=O)/C=C/c2cccs2)cc1	5	x	57*	9	-7	x	46*
S=C(NN=C1CCCCCC1)Nc1ccc(Cl)cc1	11	-1	-2	3	1	-4	x
CC1=C(C(=O)OC2CCCC(C)C2)C(c2ccccc2)NC(=O)N1 (stereo unspecified)	8	2	9	6	3	-3	x
Cc1cc(=O)oc2c1ccc1oc(/C(=N/O)c3ccccc3)c(C)c12	-5	5	37*	-2	4	2	29
SMILES	PAFAH1B3 inh	PP5 primary	PAFAH2 FP inh	PAFAH1B2 inh	pPAFAH FP inh	PP1 counter	PAFAH2 confirm
Cc1cccc(OCC(=O)NCCCNC(=O)c2cnccn2)c1	3	1	-5	3	4	0	x
CN(C(=O)COC(=O)c1ccc2c(c1)OCCO2)C1CCCCC1	1	x	69*	2	x	x	61*
CCN(CC)S(=O)(=O)c1ccc(C(=O)Nc2nnc(COC)o2)cc1	2	3	1	3	5	5	x
CCc1sc(C(=O)Nc2ncccc2O)cc1C	4	x	30*	2	x	x	27
O=C(COC(=O)C1CC1)Nc1ccc2c(c1)OCO2	-2	-2	67*	-2	0	-1	54*
CC(C)C[C@@H](CN1CCCC1CN1C(=S)NC[C@@H]1Cc1ccc(O)cc1)N1C[C@H](Cc2ccc(O)cc2)N(CCc2ccccc2)C1=S (stereo partly specified)	-8	x	8	-4	x	x	x
COc1cccc(CN(C)C(=O)c2ccc(Cl)c(S(=O)(=O)N3CCCCCC3)c2)c1OC	-5	x	4	4	x	x	x
Cc1ccccc1CN1CCN(C2CCC2)CC1CCO (stereo unspecified)	2	0	5	8	2	2	x
CC(=O)Nc1ccc(S(=O)(=O)NCCC(=O)NC(C)c2cccs2)cc1 (stereo unspecified)	5	x	-10	3	1	x	x
Cc1ccc(NC(=O)COC(=O)C2CC2)cc1Cl	-1	0	79*	2	10	-1	69*
Cc1ccc(S(=O)(=O)N(C)C)cc1NC(=O)COC(=O)C1CC1	-1	1	43*	1	1	-6	34*
O=C(NC(=S)NCCC1=CCCCC1)c1cncc(Br)c1	4	4	1	11	8	1	x
O=C1c2ccccc2-n2c1nc1ccccc1c2=O	0	1	32*	6	6	-3	20
CN(C)S(=O)(=O)c1ccc(Cl)c(NC(=O)COC(=O)c2ccc3c(c2)NC(=O)CS3)c1	1	1	48*	1	0	-2	40*
CCOC(=O)c1c(-n2c(C)cc(C=O)c2C)sc2c1CCCC2	7	1	-6	7	9	0	x
